Compound activity as filed in PubChem.
FLuc counter: counter-screen for miR-21 project: firefly luciferase inhibitors or activators; P08659; hit rate 6.9% among 360,000; Potency, µM (top dose mostly 57.5 µM), for the others: top-dose activity change, negative = inhibition, most hits filed as inhibitors; purified FLuc, Km substrates, luminescence inhibition;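 further: plate controls were vehicle for no effect and reference inhibitor for full effect; nearly all actives have a fitted effect of over 55% in size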
Target sequence (P08659 whole entry, looked up): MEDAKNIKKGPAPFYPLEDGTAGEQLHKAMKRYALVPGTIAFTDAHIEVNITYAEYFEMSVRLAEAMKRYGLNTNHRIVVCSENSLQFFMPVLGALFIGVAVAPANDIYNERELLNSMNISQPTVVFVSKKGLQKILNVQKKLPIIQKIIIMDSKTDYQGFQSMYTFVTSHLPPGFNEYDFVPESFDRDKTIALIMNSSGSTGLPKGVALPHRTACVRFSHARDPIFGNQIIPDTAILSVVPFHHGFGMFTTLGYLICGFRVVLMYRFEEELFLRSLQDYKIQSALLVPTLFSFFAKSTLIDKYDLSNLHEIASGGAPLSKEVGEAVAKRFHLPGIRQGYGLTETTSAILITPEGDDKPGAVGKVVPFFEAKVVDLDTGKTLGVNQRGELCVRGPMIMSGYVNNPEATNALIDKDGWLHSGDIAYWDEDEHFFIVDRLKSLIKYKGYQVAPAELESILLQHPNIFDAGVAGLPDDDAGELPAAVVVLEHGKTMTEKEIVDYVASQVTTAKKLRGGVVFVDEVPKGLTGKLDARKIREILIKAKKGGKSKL
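Biochemical qHTS of compounds, final roughly 60 µM downward over six points, against 10 nM purified firefly luciferase using Km concentrations of substrates (10 uM D-luciferin, 10 uM ATP) in Tris acetate pH 7.5 buffer; luminescence output.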
ELG1 genotoxic: induces genotoxicity in HEK293T cells with luciferase-tagged ELG1. Potency, µM (doses to about 46 µM), for the others: at the top dose activity change, positive = activation, most hits filed as activators. hit rate 1.3% among 330,000. HEK293T ELG1-luciferase reporter, luminescence, 16 h. AID 504466; further: % of control where 0% means no effect; nearly all actives have a fitted effect of over 60% in size
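16 hr compound incubation (37 °C, 5% CO2) of HEK293T cells carrying luciferase-tagged ELG1; luciferase then measured by ONE-Glo luminescence after 30 min at RT.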
SMN2 splice up: SMN2 splice variant enhancement; HEK293 SMN2-luciferase splicing reporter, luminescence, 30-36 h; Potency, µM (series often up to 46.1 µM), for the others: at the highest dose activity change, positive = activation, hits mostly activators; hit rate 2.8% among 210,000; further: % of control where 0% means no effect; nearly all actives have a fitted effect of over 55% in size
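HEK293 cells carry an SMN2 minigene-luciferase reporter in which exon 7 inclusion puts luciferase in frame. Cells were seeded at 2000 cells/well, attached for 10-12 hours, then exposed to compounds for 30-36 hours at 37C before ONE-Glo luminescence.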
Luc counter: counter-screen: inhibitors of Kinase-Glo firefly luciferase | hit rate 0.28% among 200,000 | Q27757 | AID 1379 | Potency, µM (top dose mostly 38.3 µM), for the others: top-dose activity change, negative = inhibition, most hits filed as inhibitors | Kinase-Glo luciferase, ATP luminescence, 8 min; further: on the % scale 0 is the no-effect control and ±100 the full control effect; nearly all actives have a fitted effect of over 60% in size
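Compounds were added to a substrate mix at pH 7.2 (50 mM imidazole, 10 uM ATP, within the enzyme's linear range), followed by Kinase-Glo detection reagent; luminescence was measured after 8 minutes at ambient temperature.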
NPC1 prom act: activates the NPC1 promoter. AID 485313. hit rate 2.4% among 320,000. Huh7 NPC1 promoter luciferase reporter, 24 h. Potency, µM (series often up to 9.22 µM), without a hit: at the top dose activation, hits mostly activators; further: % of control where 0% means no effect; nearly all actives have a fitted effect of over 60% in size
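Luminescence from an NPC1 promoter-driven luciferase reporter in stably transfected Huh7 cells was measured after 24 h compound treatment at 37 °C, followed by 10 min ambient incubation with luciferase detection reagent.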
Rab9 prom act: Rab9 promoter activation; Potency, µM (series often up to 9.22 µM), without a hit: at the top dose activation, negative = inhibition, hits mostly activators; hit rate 2.8% among 320,000; Huh7 Rab9 promoter-luciferase reporter, luminescence, 24 h; AID 485297; further: % of control where 0% means no effect; nearly all actives have a fitted effect of over 60% in size
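Cells were plated at 1500 per well in reduced-serum medium with 10% FBS and left 2 h. Compound in DMSO was then added for 24 h at 37 °C. Reporter signal was read by luminescence after 10 min with luciferase detection reagent.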
Starred values were filed as active, the others as inactive; [ ] = dose if it differs, or a comment. The list is not random: actives were taken first. Their share in the collection is about 7.5%. The call rests on the fitted dose curve; in most records, active means well fitted curve in the direction sought with a large enough effect; inconclusive means small, poorly fitted or top-dose-only effect, or another doubt; inactive means no such curve, though single readings can be large; an effect the other way counts as inactive or inconclusive. Potency means the concentration at half of the fitted maximal effect.

COC(=O)c1ccc(N2C(=O)CC(SCCN)C2=O)cc1 (stereo not given) was read as FLuc counter inconclusive, ELG1 genotoxic 12µM*, SMN2 splice up 11µM*, Luc counter 1%, NPC1 prom act inconclusive and Rab9 prom act inconclusive.
`COc1ccc(NC(=O)c2cc(S(=O)(=O)NCCC3=CCCCC3)ccc2F)cc1` gave FLuc counter 3%.
For CN(C)c1ccc(CNC(=O)c2sc3ncccc3c2-n2cccc2)cc1 the results were FLuc counter 1%.
For CCOC(=O)c1cc(-c2ccccc2)n(-c2cccc(C(=O)Nc3ccc(OCC)cc3)c2)c1C the results were FLuc counter -8%.
Screening Clc1c(-c2ccccc2)nc2ccccn12 returned FLuc counter 12µM*, ELG1 genotoxic inconclusive, NPC1 prom act 4µM* and Rab9 prom act 2.5µM*.
For COc1ccc(CNC(=O)C(=O)Nc2c3c(nn2-c2ccccc2)CSC3)cc1 the results were FLuc counter -10%.
CC(C)C[C@@H]1NC(=O)[C@H](Cc2ccc(O)cc2)NC(=O)[C@H](CCC(N)=O)NC(=O)c2cc([N+](=O)[O-])cc(I)c2NCC[C@@H](C(N)=O)NC1=O was read as FLuc counter 0%, ELG1 genotoxic 1%, SMN2 splice up 18µM*, Luc counter 3%, NPC1 prom act -4% and Rab9 prom act 2%.
Screening O=C(Nc1ccc2c(c1)OCO2)c1cccc(F)c1 returned FLuc counter 12µM*, SMN2 splice up inconclusive and Luc counter -24%.
O=C(/C=C/c1ccco1)Nc1ccc(N2CCCC2)cc1 was read as FLuc counter 2.4µM*, ELG1 genotoxic inconclusive, SMN2 splice up 16µM*, Luc counter -9%, NPC1 prom act 3.5µM* and Rab9 prom act 2.8µM*.
Screening CN1CCN(Cn2cc(/C=C/C(=O)c3ccccc3)c3ccccc32)CC1 returned FLuc counter 2.4µM*, ELG1 genotoxic inconclusive, SMN2 splice up 27%, Luc counter -4%, NPC1 prom act inconclusive and Rab9 prom act 2.8µM*.
Screening Cn1ccnc1SCC(=O)Nc1cccc(Br)c1 returned FLuc counter -16% and SMN2 splice up -1%.
Screening COc1ccc(OC)c(/C=C2/Sc3ccccc3C2=O)c1 returned FLuc counter 9.5µM*, ELG1 genotoxic 15%, Luc counter -10%, NPC1 prom act 1% and Rab9 prom act 1%.
COc1ccc2[nH]c3c(NCCCOC(C)C)ncnc3c2c1 was read as FLuc counter 6µM*, ELG1 genotoxic inconclusive, NPC1 prom act 1.8µM* and Rab9 prom act 0.79µM*.
CCc1cccc(NC(=O)C(Cc2ccccc2)NS(=O)(=O)c2ccc3c(c2)oc(=O)n3C)c1 (stereo not given) was read as FLuc counter 0% and SMN2 splice up -14%.
For O=C(NCCc1ccccc1)c1ccc2c(=O)[nH]c3c(C(=O)NCC4CCCO4)sc(=S)n3c2c1 (stereo not given) the results were FLuc counter inconclusive, ELG1 genotoxic 0%, NPC1 prom act 3% and Rab9 prom act 4%.
COc1cc(C(=O)NCCOc2ccccc2)cc(OC)c1OC was read as FLuc counter -6%, ELG1 genotoxic 8%, NPC1 prom act 1% and Rab9 prom act -1%[1.84 µM].
Screening Cc1cc(/C=C2\SC(N)=NC2=O)c(C)n1-c1ccc(F)cc1 returned FLuc counter 0.85µM*, ELG1 genotoxic 10%, Luc counter 0%, NPC1 prom act 19% and Rab9 prom act 19%.
COc1ccc(S(=O)(=O)N2CCN(c3ccc(Cl)c(Cl)c3)CC2)c2ccccc12 was read as FLuc counter 0% and SMN2 splice up -22%.
O=C(Nc1ccc2[nH]ncc2c1)c1ccccc1Br was read as FLuc counter 17µM*, ELG1 genotoxic 8%, NPC1 prom act 3.2µM* and Rab9 prom act inconclusive.
`O=S(=O)(c1ccc(Br)cc1)c1nc(-c2cccs2)oc1SCc1ccc(F)cc1` gave FLuc counter 4% and SMN2 splice up -3%.
CCSc1ncc(/C=N/Nc2ccccc2)n1C was read as FLuc counter 19µM*, ELG1 genotoxic 18%, SMN2 splice up 14µM*, Luc counter 4%, NPC1 prom act inconclusive and Rab9 prom act inconclusive.
Cc1ccc(C)c(N=Nc2nc3ccccc3n2C)c1 was read as FLuc counter 0.95µM*, ELG1 genotoxic inconclusive, SMN2 splice up inconclusive, Luc counter inconclusive, NPC1 prom act 3.2µM* and Rab9 prom act 2µM*.
Screening COc1ccc(/C(N)=N/OC(=O)CCCc2ccccc2)cc1OC returned FLuc counter inconclusive, ELG1 genotoxic -1%, SMN2 splice up 13%, Luc counter -4%, NPC1 prom act -1% and Rab9 prom act -7%.
`CC(=O)c1ccc(NC(=O)Nc2ccncc2)cc1` gave FLuc counter -26%, ELG1 genotoxic 12%, SMN2 splice up 15%, Luc counter -1%, NPC1 prom act 1% and Rab9 prom act 20%.
Screening Cn1cccc1-c1cc2n(n1)CCC(=O)N2CC(=O)Nc1ccc(F)cc1Cl returned FLuc counter -3%.
`COc1cc(/C=C2/CC/C(=C/c3ccc(O)c(OC)c3)C2=O)ccc1O` gave FLuc counter 11µM*, ELG1 genotoxic -4%, NPC1 prom act -5% and Rab9 prom act -2%.
Screening COc1ccccc1NC(=O)C1=C(C)Nc2nnnn2C1c1cc(Br)c(O)c(OC)c1 (stereo not given) returned FLuc counter -3% and SMN2 splice up 2%.
Screening O=C(c1ccc(CSc2nc3ccncc3n2Cc2ccccc2F)cc1)N1CCCCCC1 returned FLuc counter 24µM* and SMN2 splice up -18%.
CC(=O)c1cccc(NC(=O)c2sc3nc4c(cc3c2N)CCCC4)c1 was read as FLuc counter 0.54µM* and SMN2 splice up 17%.
